Here are results for two compounds from PubChem BioAssay AID1159580 (chemical genetic matrix, 2015).

Screen size: about 5,500 compounds; about 2,000 (36%) were called active. Another 18% or so got no clear call; they are omitted. The list shows a part of the results. Values without a mark were called inactive. Rule as the data show it: active = normalized growth mostly below about 0.91 (no sharp cut-off); inconclusive = no clear call, values can overlap the other calls; inactive = mostly above about 0.92.

This experiment can be described thus: chemical genetic growth profiling, strain panel (AID 1159580).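 Also: tested at 20 µM; growth read once vehicle control cultures reached saturation at 30 °C; 1 = growth at the plate median or of vehicle wells; lower values mean less growth of the strain.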 The conditions noted are these: S. cerevisiae deletion strains, growth OD.
Setting [1] is: locus YAL013W, strain DEP1, hits give low values.
[2] abbreviates: locus YMR263W, strain SAP30, hits give low values.
Where [3] appears, read: locus YNL153C, strain GIM3, hits give low values.

For `FC(F)(F)c1cc(CO[C@H]2CCCN[C@H]2c2ccccc2)cc(C(F)(F)F)c1`, the normalized growth was 0.988 under setting [1]; 0.998 (locus YAL040C, strain CLN3, hits give low values); 0.975 (locus YCL061C, strain MRC1 (second series), hits give low values); 0.96 (locus YDR363W, strain ESC2, hits give low values); 1.04 (locus YER002W, strain NOP16, hits give low values); 0.999 under setting [2]. Besides, the normalized growth is 0.964 (locus YMR307W, strain GAS1, hits give low values); 1.05 (locus YNL128W, strain TEP1, hits give low values); 0.823 under setting [3]; 1.04 (locus YNL175C, strain NOP13, hits give low values); 1.07 (locus YNL197C, strain WHI3, hits give low values); 1.03 (locus YNL224C, strain SQS1, hits give low values). In addition, the normalized growth (locus YOR083W, strain WHI5 (second series), hits give low values) was 0.913.

Turning to `Cn1c2c(c3c1CCCC3)CCCC2`, the normalized growth is 0.995 under setting [1]; 1.03 (locus YBR229C, strain ROT2, hits give low values); 1.01 (locus YCL061C, strain MRC1, hits give low values); 0.974 (locus YDL101C, strain DUN1, hits give low values); 1.02 (locus YDL134C, strain PPH21, hits give low values); 1.02 (locus YDR150W, strain NUM1, hits give low values). Further, the normalized growth by setting is: (locus YEL061C, strain CIN8, hits give low values) 0.988; (locus YGR078C, strain PAC10, hits give low values) 1.01; (locus YHR030C, strain SLT2, hits give low values) 1.01; (locus YHR087W, strain rtc3, hits give low values) 0.992; (locus YJR043C, strain POL32, hits give low values) 1.02; (locus YJR075W, strain HOC1, hits give low values) 1.02. Also, the normalized growth (locus YKL190W, strain CNB1, hits give low values) was 1.02; the normalized growth (locus YLR039C, strain RIC1, hits give low values) is 0.925; the normalized growth (locus YLR058C, strain SHM2 (second series), hits give low values) was 1.02; the normalized growth (locus YLR085C, strain ARP6, hits give low values) was 1; the normalized growth (locus YLR262C, strain YPT6, hits give low values) is 0.974; the normalized growth (locus YML094W, strain GIM5, hits give low values) is 0.972. Further, the normalized growth runs as follows: (locus YMR219W, strain ESC1, hits give low values) 1.02; under setting [2], 1; under setting [3], 0.873 (active); (locus YNL298W, strain CLA4 (second series), hits give low values) 1.02; (locus YNL322C, strain KRE1, hits give low values) 1.01; (locus YNR030W, strain Alg12, hits give low values) 1.03. Also, the normalized growth is, setting by setting: (locus YOL006C, strain TOP1, hits give low values) 1; (locus YPL055C, strain LGE1, hits give low values) 1.08; (locus YPL241C, strain CIN2, hits give low values) 1.01; (locus YPR135W, strain CTF4, hits give low values) 1.06.
